Test results as given in PubChem BioAssay AID1159580 (chemical genetic matrix, 2015).
Several values for one entry are separate records, joined by “and”; a condition that tells them apart may be missing. Identical values can stand only once. In all, about 5,500 compounds went through this assay and about 2,000 (36%) were called active. Not shown: some 18% with an inconclusive outcome. Rule as the data show it: active = normalized growth mostly below about 0.91 (no sharp cut-off); inconclusive = no clear call, values can overlap the other calls; inactive = mostly above about 0.92. The list shows a part of the results.

Experiment: chemical genetic growth profiling, strain panel (AID 1159580);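 also: tested at 20 µM; growth read once vehicle control cultures reached saturation at 30 °C; 1 = growth at the plate median or of vehicle wells; lower values mean less growth of the strain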
Settings: S. cerevisiae deletion strains, growth OD

Measured: normalized growth

CCOc1ccc(Cc2nccc3cc(OCC)c(OCC)cc23)cc1OCC
inactive: locus YAL013W, strain DEP1, stronger effect = lower value 0.976 | locus YAL021C, strain ccr4, stronger effect = lower value 0.946 | locus YAL026C, strain drs2, stronger effect = lower value 0.974 | locus YAL030W, strain snc1, stronger effect = lower value 0.99 | locus YBL061C, strain skt5, stronger effect = lower value 0.968 | locus YBR009C, strain hhf1, stronger effect = lower value 0.975 | locus YBR021W, strain FUR4, stronger effect = lower value 0.961 | locus YBR023C, strain chs3, stronger effect = lower value 0.974 | locus YBR171W, strain sec66, stronger effect = lower value 0.965 | locus YBR229C, strain ROT2, stronger effect = lower value 0.969 | locus YBR231C, strain swc5, stronger effect = lower value 0.998 | locus YBR279W, strain paf1, stronger effect = lower value 0.989 | locus YCL011C, strain gbp2, stronger effect = lower value 0.993 | locus YCL016C, strain dcc1, stronger effect = lower value 0.981 | locus YCL029C, strain bik1, stronger effect = lower value 0.952 | locus YCL069W, strain vba3, stronger effect = lower value 0.99 | locus YCR088W, strain abp1, stronger effect = lower value 0.969 | locus YDL005C, strain med2, stronger effect = lower value 0.989 | locus YDL035C, strain GPR1, stronger effect = lower value 0.956 | locus YDL040C, strain nat1, stronger effect = lower value 0.976 | locus YDL074C, strain BRE1, stronger effect = lower value 0.855 | locus YDL101C, strain DUN1, stronger effect = lower value 0.956 | locus YDL134C, strain PPH21, stronger effect = lower value 0.939 | locus YDL185W, strain tfp1, stronger effect = lower value 0.994 | locus YDL192W, strain arf1, stronger effect = lower value 0.958 | locus YDR001C, strain nth1, stronger effect = lower value 0.977 | locus YDR069C, strain doa4, stronger effect = lower value 0.982 | locus YDR101C, strain arx1, stronger effect = lower value 0.967 | locus YDR137W, strain rgp1, stronger effect = lower value 0.89 | locus YDR150W, strain NUM1, stronger effect = lower value 0.994 | locus YDR159W, strain sac3, stronger effect = lower value 0.892 | locus YDR162C, strain NBP2, stronger effect = lower value 0.945 | locus YDR195W, strain ref2 1.05 | locus YDR297W, strain sur2, stronger effect = lower value 0.976 | locus YDR318W, strain mcm21, stronger effect = lower value 0.931 | locus YDR334W, strain swr1, stronger effect = lower value 0.974 | locus YDR335W, strain msn5, stronger effect = lower value 0.985 | locus YDR388W, stronger effect = lower value 0.954 | locus YDR392W, strain spt3, stronger effect = lower value 0.866 | locus YDR502C, strain sam2, stronger effect = lower value 0.96 | locus YEL003W, strain gim4, stronger effect = lower value 0.963 | locus YEL037C, strain rad23, stronger effect = lower value 0.956 | locus YEL061C, strain CIN8 (second series), stronger effect = lower value 0.959 | locus YEL061C, strain CIN8, stronger effect = lower value 0.986 | locus YER015W, strain faa2, stronger effect = lower value 0.965 | locus YER016W, strain bim1, stronger effect = lower value 0.962 | locus YER110C, stronger effect = lower value 0.968 | locus YER111C, strain swi4, stronger effect = lower value 0.972 | locus YER155C, strain BEM2 (second series), stronger effect = lower value 0.913 | locus YER155C, strain BEM2, stronger effect = lower value 0.99 | locus YER167W, strain BCK2, stronger effect = lower value 0.956 | locus YFR010W, strain ubp6, stronger effect = lower value 0.97 | locus YGL078C, strain dbp3, stronger effect = lower value 0.985 | locus YGL086W, strain mad1, stronger effect = lower value 0.962 | locus YGL167C, strain pmr1, stronger effect = lower value 0.969 | locus YGL173C, strain kem1, stronger effect = lower value 0.966 | locus YGL227W, strain vid30, stronger effect = lower value 0.998 | locus YGL240W, strain doc1, stronger effect = lower value 0.962 | locus YGL248W, strain PDE1, stronger effect = lower value 0.944 | locus YGL253W, strain hxk2, stronger effect = lower value 0.986 | locus YGR078C, strain PAC10, stronger effect = lower value 0.899 | locus YGR135W, strain pre9, stronger effect = lower value 0.92 | locus YGR229C, strain SMI1, stronger effect = lower value 0.91 | locus YGR252W, strain gcn5, stronger effect = lower value 0.776 | locus YHR013C, strain ard1, stronger effect = lower value 0.955 | locus YHR027C, strain rpn1, stronger effect = lower value 0.983 | locus YHR030C, strain SLT2, stronger effect = lower value 0.977 and 0.969 | locus YHR079C, strain IRE1 (second series), stronger effect = lower value 0.954 | locus YHR079C, strain IRE1, stronger effect = lower value 0.939 | locus YHR094C, strain hxt1, stronger effect = lower value 0.977 | locus YHR129C, strain ARP1, stronger effect = lower value 0.978 | locus YHR142W, strain chs7, stronger effect = lower value 0.923 | locus YHR200W, strain rpn10, stronger effect = lower value 0.948 | locus YIL066C, strain RNR3, stronger effect = lower value 0.935 | locus YIL073C, strain SPO22, stronger effect = lower value 0.962 | locus YIL125W, strain kgd1, stronger effect = lower value 0.978 | locus YIR030C, strain dcg1, stronger effect = lower value 0.971 | locus YJL092W, strain hpr5, stronger effect = lower value 0.99 | locus YJL095W, strain BCK1 (second series), stronger effect = lower value 0.968 | locus YJL095W, strain BCK1, stronger effect = lower value 0.882 and 0.963 | locus YJL115W, strain asf1, stronger effect = lower value 0.995 | locus YJL129C, strain trk1, stronger effect = lower value 0.896 | locus YJL134W, strain LCB3, stronger effect = lower value 0.985 | locus YJL154C, strain vps35, stronger effect = lower value 0.973 | locus YJL164C, strain tpk1, stronger effect = lower value 0.973 | locus YJL166W, strain qcr8, stronger effect = lower value 0.967 | locus YJL168C, strain set2, stronger effect = lower value 0.973 | locus YJL187C, strain SWE1 (second series), stronger effect = lower value 0.912 | locus YJR043C, strain POL32, stronger effect = lower value 0.943 | locus YJR066W, strain TOR1, stronger effect = lower value 0.9
